Records with an inconclusive call do not appear. Where a call stands in place of a potency, no number is given. Calls of active or inactive are those of the source. Calls follow the shape of the dose curve; as a rule, active = well fitted inhibition curve with a large enough effect; inconclusive = small, poorly fitted or top-dose-only effect; inactive = flat fitted curve, though single readings scatter.
These compounds were tested against Calcium and integrin-binding protein 1 (Homo sapiens) (UniProt Q99828) (assay: Primary qHTS for Identification of Calcium Integrin Binding Protein 1 (CIB1) Competitor (AID 1508620; also: top concentration of the series differs between compounds)). Details: CIB1-GST / FITC-alphaIIb peptide fluorescence polarization; series mostly up to 57.7 µM.
Procedure, shortened: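 Fluorescence polarization competition: GST-tagged CIB1 (1 uM final) preincubated with compound 15 min at room temperature, then FITC-labelled alphaIIb peptide (100 nM final) added. After 15 min at room temperature, polarization read at Ex 480/Em 540.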

Sequence of Calcium and integrin-binding protein 1 (Homo sapiens) (Q99828 whole entry, looked up): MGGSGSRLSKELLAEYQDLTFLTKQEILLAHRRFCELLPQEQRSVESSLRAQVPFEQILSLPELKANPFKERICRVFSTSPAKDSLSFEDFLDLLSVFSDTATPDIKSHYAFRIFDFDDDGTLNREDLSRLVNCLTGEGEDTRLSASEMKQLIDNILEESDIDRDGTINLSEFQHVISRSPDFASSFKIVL

Compound	Potency
CC[C@H](C)/C=C(C)/C=C/C(=O)Cc1cc(O)c(C)c(O)c1C=O	inactive
CC[C@H]1OC(=O)[C@H](C)[C@@H](O[C@H]2C[C@@](C)(OC)[C@@H](O)[C@H](C)O2)[C@H](C)[C@@H](O[C@@H]2O[C@H](C)C[C@H](N(C)C)[C@H]2O)[C@@](C)(O)C[C@@H](C)[C@@H]2N[C@@H](COCCOC)OC([C@H]2C)[C@]1(C)O	inactive
C[C@@H]1CC[C@H]2C(C)(C)[C@H](O)[C@H](O)C[C@]2(C)[C@@]12Cc1c(O)cc3c(c1O2)CNC3=O	inactive
COC1C=C([C@@H]2CC=C3[C@@]4(C)C(CC[C@]32C)[C@@]2(C)C=CC(=O)C(C)(C)C2C[C@H]4OC(C)=O)C(=O)O1 (some centres undefined)	inactive
C[C@@H]1O[C@@H](O[C@H]2[C@H](O[C@H]3[C@H](O[C@H]4CC[C@@]5(CO)C(CC[C@]6(C)C5CC=C5C7CC(C)(C)C[C@@H](O)[C@]7(C)CC[C@]56C)C4(C)C)O[C@H](C(=O)O)[C@@H](O)[C@@H]3O)OC[C@@H](O)[C@@H]2O)[C@H](O)[C@H](O)[C@H]1O (some centres undefined)	inactive
COc1cc(C2Oc3c(OC)cc(CCCO[C@@H]4O[C@H](CO)[C@@H](O)[C@H](O)[C@H]4O)cc3C2CO)ccc1O (some centres undefined)	inactive
NCCCC[C@H](NC(=O)[C@@H]1Cc2ccccc2CN1C(=O)CCC(=O)c1ccccc1)C(=O)NCC(c1ccccc1)c1ccccc1	inactive
CCNC(=O)CCC/C=C\C[C@@H]1[C@@H](/C=C/C(O)CCc2ccccc2)[C@@H](O)C[C@@H]1O (some centres undefined)	inactive
CO[C@H]1C=C2C(CC[C@H](O[C@@H]3O[C@H](CO)[C@@H](O)[C@@H](O)[C@H]3O)C2(C)C)[C@]2(C)CC[C@]3(C)C([C@H](C)C(O)C(C=C(C)C)O[C@@H]4O[C@H](CO)[C@@H](O)[C@@H](O)[C@H]4O)CC[C@@]3(C)C12 (some centres undefined)	inactive

From PubChem BioAssay (NCATS)
